{"source": "PubChem BioAssay (NCATS)", "note": "Inconclusive results are not listed. Activity calls are given as the source filed them. The call rests on the fitted dose curve.", "data": [{"biological_target": "Vitamin D3 receptor (Homo sapiens) (UniProt P11473)", "sequence (P11473 whole entry, looked up)": "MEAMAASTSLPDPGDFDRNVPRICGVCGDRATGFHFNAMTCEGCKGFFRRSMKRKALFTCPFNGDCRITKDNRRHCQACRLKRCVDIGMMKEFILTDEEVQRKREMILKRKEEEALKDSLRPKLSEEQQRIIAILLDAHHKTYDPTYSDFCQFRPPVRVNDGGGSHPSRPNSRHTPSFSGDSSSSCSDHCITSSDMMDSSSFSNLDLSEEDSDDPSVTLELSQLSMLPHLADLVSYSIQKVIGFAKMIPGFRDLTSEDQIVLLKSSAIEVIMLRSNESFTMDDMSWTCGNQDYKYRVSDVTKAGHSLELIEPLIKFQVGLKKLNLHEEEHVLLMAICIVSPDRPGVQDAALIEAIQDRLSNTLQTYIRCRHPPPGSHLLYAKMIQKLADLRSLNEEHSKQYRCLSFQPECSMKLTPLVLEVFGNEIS", "assay": "qHTS assay for small molecule agonists of vitamin D receptor signaling (AID 588543)", "conditions": "HEK293T VDR-UAS-bla, beta-lactamase ratio, 16 h; series mostly up to 76.8 µM; activation: at the top concentration", "source_text": "NIH Chemical Genomics Center [NCGC]\nU.S. Environmental Protection Agency [EPA]\nNational Institutes of Environmental Health Sciences [NIEHS]\nNational Toxicology Program [NTP]\nThe Vitamin D receptor (VDR) is a member of nuclear hormone receptor superfamily and it plays a critical role in calcium homeostasis and bone metabolism. It plays a role in inducing cell differentiation, inhibiting cell growth and in thrombogenicity. So, VDR that mediates these effects represents a pharmacological target in prevention and treatment of hyperproliferative malignancies, such as cancer and psoriasis, cardiovascular, immunological, inflammatory and renal diseases etc.\nNCGC Assay Protocol Summary\nUsing a beta-lactamase reporter-gene under control of Vitamin D receptor (VDR) response element, a cell-based assay [GeneBLAzer (VDR -UAS-bla assay developed by Invitrogen] was used to measure VDR ligands signaling. GeneBLAzer VDR -UAS-bla HEK293T cells were used with assay medium containing 2% charcoal-stripped FBS. The assay was performed in clear bottom black Greiner 1536-well plates. 1-alpha,25-Dihydroxy vitaminD3 was used as a positive control in the screen. Library compounds were measured for their ability to stimulate the reporter gene activity. Compounds were screened in a titration series in 1536-well format. The fluorescence intensity (405 nm excitation, 460/530 nm emission) was measured using an EnVision plate reader. Data was normalized relative to 1-alpha,25-Dihydroxy vitaminD3 control (50 nM, 100%) and DMSO only wells (basal, 0%). Concentration-response titration points for each compound were fitted to the Hill equation yielding concentrations of half-maximal stimulation (EC50) and maximal response (efficacy) values.\nqHTS protocol for VDR beta-lactamase assay in agonist mode\n[Step] [Parameter] [Value] [Description]\n1. Reagent; 6 uL; 2000 cells/well\n2. Incubation; 37 C for 5 hrs\n4. Controls (1-alpha,25-Dihydroxy vitaminD3); 23 nL,\n- Final concentrations of 50 nM and 15 nM in two columns\n5. Incubation; 37 C for 16 hrs\n6. Detection reagent; 1 uL of CCF4-dye\n7. Incubation; RT for 2 hrs\n8. Detection; Fluorescence; Envision plate reader", "values": [{"smiles": "CC(=O)CCc1ccccc1", "activation": "-2.55% (inactive)"}, {"smiles": "CCC=O", "activation": "2.35% (inactive)"}, {"smiles": "Cc1ccccc1C#N", "activation": "1.3% (inactive)"}, {"smiles": "O=C(O)CCSSCCC(=O)O", "activation": "2.93% (inactive)"}, {"smiles": "Cc1ccccc1Br", "activation": "-0.653% (inactive)"}, {"smiles": "CCCCCCCCN", "activation": "3.49% (inactive)"}, {"smiles": "CCc1ccccc1O", "activation": "0.377% (inactive)"}, {"smiles": "CC/C(C)=N/O", "activation": "3.61% (inactive)"}, {"smiles": "CCCCOCCOCCSC#N", "activation": "-0.184% (inactive)"}, {"smiles": "CC=C(Cl)Cl", "activation": "-1.82% (inactive)"}, {"smiles": "O=C(O)/C=C/C(=O)O", "activation": "0.43% (inactive)"}, {"smiles": "O=C(Cl)c1cccc([N+](=O)[O-])c1", "activation": "0.415% (inactive)"}, {"smiles": "CC(=O)c1ccc([N+](=O)[O-])cc1", "activation": "2.67% (inactive)"}, {"smiles": "CCCCCCCCCCCCOCC1CO1", "note": "(stereo not given)", "activation": "-0.647% (inactive)"}, {"smiles": "CC(=O)OC(C)=O", "activation": "-1.14% (inactive)"}, {"smiles": "O=C(O)CNC(=O)c1ccc([N+](=O)[O-])cc1", "activation": "-1.14% (inactive)"}, {"smiles": "BrC(Br)C(Br)Br", "activation": "3.02% (inactive)"}, {"smiles": "c1ccc2c(c1)Oc1ccccc1S2", "activation": "1.34% (inactive)"}, {"smiles": "CC(=O)Nc1ccc(N)cc1", "activation": "0.071% (inactive)"}, {"smiles": "CCCC(Cl)CCCC(Cl)CCC(Cl)CCC(Cl)CCC(Cl)CCCC(Cl)CCC", "note": "(stereo not given)", "activation": "5.01% (inactive)"}, {"smiles": "O=Cc1c(Cl)cccc1Cl", "activation": "-0.544% (inactive)"}, {"smiles": "OC/C(Br)=C(\\Br)CO", "activation": "1.8% (inactive)"}, {"smiles": "NC=O", "activation": "-1.8% (inactive)"}, {"smiles": "CC(C)c1ccccc1", "activation": "-3.3% (inactive)"}, {"smiles": "Nc1cccc(O)c1", "activation": "0.87% (inactive)"}, {"smiles": "Nc1cccc(N)c1", "activation": "-0.339% (inactive)"}, {"smiles": "CNc1ccccc1", "activation": "2.89% (inactive)"}, {"smiles": "CCCOCC(C)OCC(C)O", "note": "(stereo not given)", "activation": "1.15% (inactive)"}, {"smiles": "CCCCCCC(=O)O", "activation": "0.237% (inactive)"}, {"smiles": "O=Cc1ccccc1Cl", "activation": "-4.08% (inactive)"}, {"smiles": "CC(=O)Nc1ccc(C)cc1", "activation": "0.225% (inactive)"}, {"smiles": "Nc1ccccc1S(=O)(=O)O", "activation": "2.55% (inactive)"}, {"smiles": "CSc1ccc(C=O)cc1", "activation": "0.0999% (inactive)"}, {"smiles": "CCOC(C)(C)C", "activation": "1.18% (inactive)"}, {"smiles": "Oc1c(Cl)ccc(Cl)c1Cl", "activation": "3.11% (inactive)"}, {"smiles": "NC(=O)/N=N/C(N)=O", "activation": "-1.81% (inactive)"}, {"smiles": "CCc1ccccc1", "activation": "-3.2% (inactive)"}, {"smiles": "Cc1c(N)cccc1N", "activation": "1.44% (inactive)"}, {"smiles": "ON=C1CCCCC1", "activation": "-0.525% (inactive)"}, {"smiles": "CCC(C)=O", "activation": "1.27% (inactive)"}]}]}
